The values below come from PubChem BioAssay AID488969 (Vanderbilt High Throughput Screening Facility, 2010).

Molecules are shown by their SMILES. In all, about 110,000 compounds were measured (“z-score”: median about -0.1, highest 2% from about 2 on). The full list was thinned out, with the highest values kept by preference. Active and inactive are the calls of the source.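 How the source made its calls: active means z-score in the third read window above 3 or below -3; inactive means the rest.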

In the assay the target is Metabotropic glutamate receptor 8 (Rattus norvegicus) (UniProt P70579). As to the kind of experiment: mGluR8 Gi/Go-coupled signaling modulation – cell-based, rat, thallium flux, HTS, primary screen (AID 488969). To be noted: HEK293 rat mGluR8, GIRK (G protein-gated inwardly rectifying potassium channel) thallium flux, FluoZin2; at 10 µM; stronger effect = higher value; submaximal glutamate (EC20) added with thallium.
Sequence of Metabotropic glutamate receptor 8 (Rattus norvegicus) (P70579 whole entry, looked up): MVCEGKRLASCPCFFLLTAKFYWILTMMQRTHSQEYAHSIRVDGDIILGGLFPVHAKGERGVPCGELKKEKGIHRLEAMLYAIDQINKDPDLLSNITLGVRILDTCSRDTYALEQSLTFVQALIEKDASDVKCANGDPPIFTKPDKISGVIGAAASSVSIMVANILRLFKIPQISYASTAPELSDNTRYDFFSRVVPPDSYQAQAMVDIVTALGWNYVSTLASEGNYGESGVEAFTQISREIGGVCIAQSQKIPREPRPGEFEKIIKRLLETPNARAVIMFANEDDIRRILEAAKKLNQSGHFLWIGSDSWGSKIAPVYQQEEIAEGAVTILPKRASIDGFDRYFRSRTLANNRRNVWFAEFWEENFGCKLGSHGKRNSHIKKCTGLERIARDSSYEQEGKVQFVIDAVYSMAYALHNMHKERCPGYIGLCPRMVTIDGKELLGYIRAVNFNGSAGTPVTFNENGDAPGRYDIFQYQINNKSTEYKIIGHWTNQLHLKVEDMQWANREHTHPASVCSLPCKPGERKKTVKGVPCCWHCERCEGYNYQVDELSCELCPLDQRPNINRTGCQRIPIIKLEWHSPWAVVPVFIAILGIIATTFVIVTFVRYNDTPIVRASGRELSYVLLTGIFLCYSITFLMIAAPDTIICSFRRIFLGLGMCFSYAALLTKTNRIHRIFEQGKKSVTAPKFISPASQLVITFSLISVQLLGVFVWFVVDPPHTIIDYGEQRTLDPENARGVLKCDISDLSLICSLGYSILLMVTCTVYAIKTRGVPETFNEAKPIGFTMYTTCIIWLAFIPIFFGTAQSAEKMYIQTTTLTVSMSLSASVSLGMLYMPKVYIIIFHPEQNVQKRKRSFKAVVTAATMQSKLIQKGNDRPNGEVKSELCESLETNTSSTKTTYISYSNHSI
In turn, `COc1ccc(C(=O)NN2C(=O)C3CCC(C)(C2=O)C3(C)C)cc1` (stereo not given) displayed a z-score of -0.0665.
Molecule `CCNC(=S)Nc1cc(Cl)ccc1Oc1ccccc1` showed a z-score of 0.269.
With `Cc1cccc(NS(=O)(=O)c2ccc3c(c2)OCCO3)c1` the figure was 2.76.
As for `CCN(CC)C(=O)N1c2ccccc2C=Cc2ccccc21`, the z-score was -0.214.
With `O=C(N/N=C/c1ccc(Cl)cc1)Nc1ccccc1` the figure was -0.0155.
`CCCCOc1ccc(C(=O)N2CC(C)OC(C)C2)cc1` (stereo not given) gave a z-score of -0.154.
With `Cc1ccc2nc(N3C(=O)C(O)=C(C(=O)c4ccco4)C3c3cccs3)sc2c1` (stereo not given) the figure was -1.09.
With `N=c1c2c(-c3ccccc3)c(-c3ccccc3)n(Cc3ccco3)c2ncn1Cc1ccccc1` the figure was 0.528; with `O=C(N1CCCCC1)N1CCN(C(=O)N(c2ccccc2)c2ccccc2)CC1`, 3.16 (active); with `CC(C)c1nc2cc3ccccc3cc2[nH]1`, 0.396.
Then `COc1ccc(C(=O)CSc2nc3ccccc3n2CC(=O)NC(C)(C)C)cc1`, with -0.144; and `COc1ccc(-c2nnc(SCC(=O)N3CCCC3)o2)cc1OC`, with 0.322.
`COc1ccc(/C=C/C(=O)NC(=S)Nc2cc3oc4ccccc4c3cc2OC)cc1`: the z-score was found to be 0.0202.
With `CC1=NN(C(N)=S)C(=O)C1N=Nc1ccccc1C` (stereo not given) the figure was 2.97; with `Cc1cccc(C)c1NC(=S)NC(=O)CCc1ccccc1`, 1.73.
With `COc1cc2cnc(Cl)nc2cc1OC` the figure was -0.182; with `NC(=S)N/N=C/c1ccc(-c2cc(Cl)ccc2Cl)o1`, 2.21.
Then `Cc1cc(C)nc(N2CCC(C(=O)Nc3ccc(Oc4ccccc4)cc3)CC2)n1`, with -0.163.
`COc1ccc(CNC(=O)CN(Cc2ccc(C)cc2)S(=O)(=O)c2ccc(Cl)cc2)cc1` showed a z-score of 0.0059.
In turn, `Cc1ccc(N2C(=O)c3n[nH]c(C)c3C2c2ccccn2)cc1` (stereo not given) displayed a z-score of -0.326.
Then `O=C(c1sc2cc(F)ccc2c1Cl)N1CCN(c2cccc(Cl)c2)CC1`, with -0.403; and `S=C(NCc1ccncc1)Nc1cccc(Cl)c1`, with -0.135.
Then `O=C(CCNC(=O)c1ccccc1Cl)NCC12CC3CC(CC(C3)C1)C2`, with -0.16; and `CCN(CC)S(=O)(=O)c1ccc(N2CCOCC2)c(NS(=O)(=O)c2cc(C(C)(C)C)ccc2C)c1`, with -0.103.
As to `CCOC(=O)Cc1csc(NC(=S)NC(=O)c2ccccc2)n1`, the z-score is 10.6 (active).
With `O=C(Nc1ccccc1)c1cnc2n(c1=O)CCS2` the figure was -0.146; with `CC1=C(C(=O)OCc2ccccc2)C(c2cccnc2)n2nnnc2N1` (stereo not given), 0.152.
`CC(C)Oc1cc(NC(=O)CSCC(=O)Nc2cccc(C(F)(F)F)c2)c(Cl)cc1Cl` yielded a z-score of -0.183.
Molecule `CC1=CC(=O)C=C(C)C1=NOS(=O)(=O)c1ccccc1` returned a z-score of 0.257.
Then `CCOC(=O)C1C(=O)CC(C)(O)C(C(=O)OCC)C1c1ccc(N(CC)CC)cc1` (stereo not given), with -0.205.
With `Cc1ccc(NC(=O)COC(=O)c2ccc3c(c2)OCO3)cc1S(=O)(=O)N1CCCCC1` the figure was -0.401; with `CS(=O)(=O)N1CCN(C/C=C/c2ccccc2)CC1`, -0.0638.
Molecule `COc1ccccc1S(=O)(=O)Nc1cccc(-c2nnc3n2CCCCC3)c1` registered a z-score of -0.163.
With `CC(=O)Nc1c(C)ccc2nsnc12`, the z-score was found to be 0.0413.
In the case of `CC1(C(=O)N2CC3(CC(c4ccccc4)=NO3)C[C@H]2C(=O)NCC(N)=O)CC1` (stereo not given in full), the z-score was -0.0396.
Then `C=CCNC(=S)NNC(=O)COc1ccc(Cl)cc1Cl`, with 6.1 (active); and `O=C(CSc1nnc(-c2ccc(F)cc2)o1)Nc1ccccc1N1CCOCC1`, with -0.906.
For `c1cn(C23CC4CC(CC(C4)C2)C3)cn1`, the z-score was 4.17 (active).
For `Cc1ccc(C2CC2C(=O)NNC(=S)Nc2cccc(Cl)c2)cc1` (stereo not given), the z-score is 5.51 (active).
With `Cc1ccc(C)c(C(=O)CN2C3=NCCCN3c3ccccc32)c1` the figure was 0.0716.
`Cc1ccc(CSc2nc3ncccc3[nH]2)cc1` returned a z-score of 1.17.
With `O=C(O)Cc1csc(Nc2cccc(Cl)c2)n1` the figure was 0.819; with `O=c1c2cc(F)ccc2[nH]c(=S)n1CCCN1CCOCC1`, 3.11 (active).
Molecule `CCOC(=O)C1C(=O)C=C(c2cccc(NS(C)(=O)=O)c2)CC1c1ccco1` (stereo not given) gave a z-score of -0.737.
With `CC1CCN(c2nc3ccccc3nc2N2CCC(C)CC2)CC1` the figure was -0.169.
With `CCc1nnc(N/N=C/c2ccc(N3CCC(C)CC3)c([N+](=O)[O-])c2)n1N` the figure was -0.0832; with `CCCN1C(=O)/C(=C/c2ccc(N3CCCC3)c(C)c2)NC1=S`, 11 (active); with `CC(C)c1nc(=S)n(-c2ccccc2)[nH]1`, 4.41 (active).
Then `Cc1cc(N2CCOCC2)nc2ccc(NC(=O)CCC(=O)N3CCC(C)CC3)cc12`, with 0.27; and `C/C(=N\NC(=O)CSc1nnc(C)s1)c1ccc(O)cc1`, with 0.00192; and `COc1ccc(Cl)cc1C(=O)CSc1nnnn1C1CCCCC1`, with -0.333.
The molecule `Cc1cccnc1NC(=S)NC(=O)/C=C/c1ccco1` displayed a z-score of 0.37.
With `CCOC(=O)C(C)Sc1nnc(-c2c[nH]c3ccccc23)n1C` (stereo not given) the figure was 4.19 (active).
With `CCCC(=O)NC(=S)Nc1ccc(Cl)cn1` the figure was 0.131.
Regarding `O=C1NC(=S)S/C1=C/c1ccc(N2CCOCC2)o1`, the z-score was 0.253.
Then `O=C(Nc1ccccc1)c1ccc(CSc2ccccn2)cc1`, with -0.0973; and `CCc1ccc2c(c1)C1(NN=C(c3cccc4ccccc34)S1)C(=O)N2` (stereo not given), with 4.02 (active).
With `COc1cccc(-n2c(SCC(=O)N3CCCC3)nc3c([nH]c4ccccc43)c2=O)c1` the figure was -0.189.
Turning to `C#CCN(C)CC/C=C1\c2ccccc2CSc2ccccc21`, the z-score is 1.63.
Regarding `O=C(CCc1ccccc1)Nc1nnc(-c2ccc3c(c2)CCCC3)o1`, the z-score was -0.145.
Then `COC(=O)c1sccc1NC(=O)COc1ccc(Cl)cc1Cl`, with -0.26; and `Cc1cc(N/C=C\c2nnnn2-c2ccccc2)no1`, with -0.374.
`COc1cc(OC)cc(-n2nnnc2SCC(=O)N2CCCC2)c1` came in with a z-score of 0.154.
With `O=C1CCCC2=C1C(c1ccncc1)c1c(nc(SCc3ccccc3)[nH]c1=O)N2` (stereo not given) the figure was -1.55; with `CCCCN(CC)CCCNC(=O)CS(=O)(=O)Cc1nc(-c2cccc(OC)c2)oc1C`, 3.63 (active).
As for `CCOc1cc(C(=S)N2CCC(O)CC2)ccc1OS(=O)(=O)c1ccc(Br)cc1`, the z-score is 0.875.
With `CCCn1c(SC(C(=O)Nc2cc(C)ccc2OC)c2ccccc2)nc2ccccc2c1=O` (stereo not given) the figure was 3.61 (active).
With `CCOC(=O)c1c(CN2CCN(CCO)CC2)n(C)c2cc(Br)c(OC)cc12` the figure was 0.864; with `COc1ccc(CCNC(=S)Nc2ccc(C)cc2C)cc1`, -0.0431; with `N#Cc1nc(-c2ccccc2F)oc1N1CCCC1`, -0.139.
Then `Cn1c(=O)oc2cc(S(=O)(=O)N3CCCC(C(=O)N4CC=C(c5ccccc5)CC4)C3)ccc21` (stereo not given), with 1.18.
Consider `CNC(=S)N=Nc1c(O)[nH]c2ccc(C(C)C)cc12`, for which the z-score was 5.56 (active).
Then `COc1ccc(CCC(=O)NCc2cn3ccsc3n2)cc1`, with 0.0209; and `O=C(N/N=C1\CCCc2ccccc21)c1ccc([N+](=O)[O-])cc1`, with 1.47; and `O=c1c2cc(N3CCOCC3)ccc2[nH]c(=S)n1CCCN1CCCC1`, with -0.171.
Then `O=C(CSc1nc(C2CC2)nc2ccccc12)N1CCc2ccccc2C1`, with -0.769.
With `CC(Oc1ccccc1)C(=O)NC1CCN(Cc2ccccc2)CC1` (stereo not given) the figure was -2.68.
As for `O=C(COc1c(Br)cc(Br)c2cccnc12)N1CCc2ccccc2C1`, the z-score is 3.14 (active).
Then `CC(=O)N1CCC(=NNc2ccc(S(=O)(=O)N3CCOCC3)cc2[N+](=O)[O-])CC1`, with 0.476.
Then `Oc1ccccc1C1=Nc2ccccc2N=C(c2cccs2)C1`, with 0.0299.
Then `CCN(CC)CC(=O)Nc1ccc2c(c1)Nc1ccccc1CC2`, with 2.49; and `S=C(NCCc1ccccc1)N/N=C/c1ccccc1Cl`, with 0.283.
As to `COc1cccc(NC(=O)NCCCSC2CCCCC2)c1`, the z-score is 4.47 (active).
With `Cc1c(Cl)cnc(NC(=O)COC(=O)CCC(=O)c2cccs2)c1Cl` the figure was -0.28.
Molecule `CCOc1ccc(Nc2oc(-c3ccccc3Cl)nc2C#N)cc1` registered a z-score of -0.217.
With `Cc1ccc(/C=N/NC(=O)c2cccs2)s1` the figure was 1.3.
With `COc1ccc(Cl)cc1N(CC(=O)Nc1ccccc1SC)S(C)(=O)=O` the figure was 0.203.
Then `Cc1conc1NC(c1cccs1)c1ccc2cccnc2c1O` (stereo not given), with 3.41 (active); and `Cn1cc(CNC(=O)C2CCCCC2)cn1`, with -0.556.
On to `Cc1ccc(S(=O)(=O)NCCc2ccncc2)cc1`, for which the z-score is -0.472.
With `COC(=O)CSc1nc(N)c(C#N)c(-c2ccco2)c1C#N` the figure was -0.328.
With `O=C1/C(=C/c2ccccc2)Nc2ccccc21` the figure was -0.773; with `COc1cccc(N2CC(C(=O)Nc3nnc(SCc4cccnc4)s3)CC2=O)c1` (stereo not given), 0.711.
With `CSc1ccc(/C=N/NC(=O)CN2CCN(Cc3ccccc3)CC2)cc1` the figure was -0.0744; with `CCn1cc(S(=O)(=O)CC(=O)Nc2cc(C)ccc2C)c2ccccc21`, 2.61.
`O=C(CCc1nc(-c2ccccc2F)no1)NC1CCN(Cc2ccccc2)CC1` returned a z-score of 0.608.
`Cc1ccccc1-c1nc(CN2CCCC(C(=O)NCCCN3CCOCC3)C2)c(C)o1` (stereo not given): the z-score came out at -0.359.
Then `FC(F)(F)c1cccc(NC(=S)Nc2ccc(Cl)cc2Cl)c1`, with 1.29; and `COC(=O)c1cccc(NC(=S)Nc2cccc(Cl)c2C)c1`, with 0.445.
`Cc1cc(N2CCN(c3ccccc3Cl)CC2)n2cc(-c3ccccc3)nc2n1`: the z-score amounted to 0.105.
With `Cc1cccc(NC(=S)NNC(=O)Cc2ccccc2)c1` the figure was 0.0541.
As for `Cc1ccc(N=Nc2ccc(O)c3ncccc23)cc1`, the z-score stood at 2.05.
Then `CCC(Sc1n[nH]c(=O)[nH]c1=O)C(=O)OCc1ccccc1` (stereo not given), with 0.193; and `Cc1n[nH]c(C)c1S(=O)(=O)N(CC(=O)Nc1ccc2c(c1)OCCO2)c1ccc(C(C)C)cc1`, with -0.193; and `CCOc1ccc(OCCNC2CCCC2)cc1`, with 0.0455.
With `NC(=O)c1oc2ccccc2c1NC(=O)c1nc2ccccc2s1` the figure was -0.927; with `CCOC(=O)C(Oc1ccc2c(-c3ccccc3)cc(=O)oc2c1C)c1ccccc1` (stereo not given), -0.0738.
With `O=c1c2ccccc2nc(SCc2nnc(-c3ccccc3)o2)n1-c1ccc(F)cc1F` the figure was -0.56.
Take `CCOc1ccc(N2C(=O)c3ccccc3C2O)cc1` (stereo not given): the z-score was 8.14 (active).
Turning to `Fc1ccc(Cn2nnnc2CN2CCN(C3CCCCC3)CC2)cc1`, the z-score worked out at 0.354.
